The structures appear in SMILES notation. Where “and” joins values, the source holds several entries; their conditions need not be identical. Equal entries are not always repeated. Inconclusive results are not listed. A number with no mark means an inactive call. Calls of active or inactive are those of the source. The call rests on the fitted dose curve; in most records, active means well fitted inhibition curve with a large enough effect; inconclusive means small, poorly fitted or top-dose-only effect; inactive means no such curve, though single readings can be large or run the other way.

Assay [1] deals with Cytochrome P450 2C9 (Homo sapiens) (UniProt P11712). The assay can be described thus: qHTS Assay for Inhibitors and Substrates of Cytochrome P450 2C9 (AID 883). Further: nearly all actives have a fitted effect of over 60% in size. Further: potency means the concentration at half of the fitted maximal effect. The procedure, abridged:
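Signal: luciferase luminescence reporting luciferin produced by CYP2C9. Conditions: 10nM enzyme, Luciferin-H 100uM at KM, 25mM KPO4, 37C, 60 min NADPH-driven reaction. Reference: 57uM sulphaphenazole as 100% inhibition.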

Assay [2] deals with Cytochrome P450 3A4 (Homo sapiens) (UniProt P08684). The assay can be described thus: qHTS Assay for Inhibitors and Substrates of Cytochrome P450 3A4 (AID 884). Further: series mostly up to about 57 µM; nearly all actives have a fitted effect of over 50% in size. The procedure, abridged: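 20 nM human CYP3A4 with 25 uM Luciferin-PPXE (at KM) in 200 mM KPO4, preincubated 10 min with compound; NADPH regeneration started a 60 min RT reaction. Luciferin detected by luminescence, normalized to 57 uM ketoconazole as full inhibition.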
Cytochrome P450 3A4 (Homo sapiens), sequence (P08684 whole entry, looked up): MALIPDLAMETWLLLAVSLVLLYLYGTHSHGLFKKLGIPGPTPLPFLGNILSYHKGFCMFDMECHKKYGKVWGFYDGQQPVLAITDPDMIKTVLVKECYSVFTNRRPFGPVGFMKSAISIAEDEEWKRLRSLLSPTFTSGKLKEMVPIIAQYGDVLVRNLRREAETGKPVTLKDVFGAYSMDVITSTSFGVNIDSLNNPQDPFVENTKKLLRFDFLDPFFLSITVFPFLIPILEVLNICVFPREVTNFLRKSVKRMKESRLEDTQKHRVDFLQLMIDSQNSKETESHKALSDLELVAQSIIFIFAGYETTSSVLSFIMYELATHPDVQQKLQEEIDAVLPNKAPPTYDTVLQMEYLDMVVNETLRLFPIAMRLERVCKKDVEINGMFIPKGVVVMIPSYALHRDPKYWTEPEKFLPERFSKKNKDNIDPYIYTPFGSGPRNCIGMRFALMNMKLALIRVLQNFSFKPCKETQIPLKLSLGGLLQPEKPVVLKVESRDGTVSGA
Background: qHTS replaces the single test concentration by a dilution series.

Assay [3] concerns the target Cytochrome P450 2D6 (Homo sapiens) (UniProt P10635). The assay can be described thus: qHTS Assay for Inhibitors and Substrates of Cytochrome P450 2D6 (AID 891).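 Further: luciferin methyl ether substrate demethylated by CYP2D6 with NADPH regeneration; nearly all actives have a fitted effect of over 60% in size.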 The procedure, abridged: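 Human CYP2D6 (5 nM) with 30 uM Luciferin-ME EGE (at Km) in 100 mM KPO4, compound preincubated 10 min, then NADPH regeneration system for 60 min at room temperature. Luciferin read by luminescence; normalized to 1.43 uM quinidine.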

Assay [4] concerns the target Cytochrome P450 2C19 (Homo sapiens) (UniProt P33261). The assay can be described thus: qHTS Assay for Inhibitors and Substrates of Cytochrome P450 2C19 (AID 899). Further: nearly all actives have a fitted effect of over 60% in size. Further: potency means the concentration at half of the fitted maximal effect. The procedure, abridged: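 Signal comes from luciferase acting on luciferin released by CYP2C19-mediated hydroxylation of Luciferin-H EGE, 10uM (KM). Assay mix: 5nM enzyme, 50mM KPO4; 60 min at 37C with NADPH regeneration. Data normalized against 57uM ketoconazole.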
On the % scale 0 is the no-effect control and ±100 the full control effect.

Cytochrome P450 2C9 (Homo sapiens), sequence (P11712 whole entry, looked up): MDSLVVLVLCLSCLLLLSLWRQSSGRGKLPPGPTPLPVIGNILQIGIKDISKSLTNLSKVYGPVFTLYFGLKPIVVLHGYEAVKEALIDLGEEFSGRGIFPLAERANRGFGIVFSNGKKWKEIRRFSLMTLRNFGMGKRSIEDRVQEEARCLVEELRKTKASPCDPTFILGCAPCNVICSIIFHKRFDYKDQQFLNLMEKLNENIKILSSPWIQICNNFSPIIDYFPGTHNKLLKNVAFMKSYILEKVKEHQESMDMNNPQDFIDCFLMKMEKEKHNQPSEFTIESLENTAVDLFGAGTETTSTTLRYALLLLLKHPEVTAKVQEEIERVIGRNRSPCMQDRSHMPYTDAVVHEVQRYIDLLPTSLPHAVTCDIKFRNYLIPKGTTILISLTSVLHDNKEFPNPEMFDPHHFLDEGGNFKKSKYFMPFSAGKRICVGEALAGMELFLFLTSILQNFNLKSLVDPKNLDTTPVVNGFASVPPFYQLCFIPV
Cytochrome P450 2D6 (Homo sapiens), sequence (P10635 whole entry, looked up): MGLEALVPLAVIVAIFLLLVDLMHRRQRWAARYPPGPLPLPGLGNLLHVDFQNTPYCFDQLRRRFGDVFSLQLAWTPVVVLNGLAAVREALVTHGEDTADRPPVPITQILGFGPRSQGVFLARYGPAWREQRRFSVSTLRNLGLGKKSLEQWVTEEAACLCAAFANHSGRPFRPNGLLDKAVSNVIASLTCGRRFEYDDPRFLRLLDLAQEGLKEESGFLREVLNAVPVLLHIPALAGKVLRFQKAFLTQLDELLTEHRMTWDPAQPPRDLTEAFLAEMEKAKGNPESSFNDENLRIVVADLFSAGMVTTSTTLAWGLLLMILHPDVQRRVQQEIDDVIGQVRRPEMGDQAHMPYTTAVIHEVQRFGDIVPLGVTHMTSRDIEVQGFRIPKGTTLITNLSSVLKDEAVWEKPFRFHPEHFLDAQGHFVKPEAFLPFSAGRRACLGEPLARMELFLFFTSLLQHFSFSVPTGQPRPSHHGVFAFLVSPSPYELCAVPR
Cytochrome P450 2C19 (Homo sapiens), sequence (P33261 whole entry, looked up): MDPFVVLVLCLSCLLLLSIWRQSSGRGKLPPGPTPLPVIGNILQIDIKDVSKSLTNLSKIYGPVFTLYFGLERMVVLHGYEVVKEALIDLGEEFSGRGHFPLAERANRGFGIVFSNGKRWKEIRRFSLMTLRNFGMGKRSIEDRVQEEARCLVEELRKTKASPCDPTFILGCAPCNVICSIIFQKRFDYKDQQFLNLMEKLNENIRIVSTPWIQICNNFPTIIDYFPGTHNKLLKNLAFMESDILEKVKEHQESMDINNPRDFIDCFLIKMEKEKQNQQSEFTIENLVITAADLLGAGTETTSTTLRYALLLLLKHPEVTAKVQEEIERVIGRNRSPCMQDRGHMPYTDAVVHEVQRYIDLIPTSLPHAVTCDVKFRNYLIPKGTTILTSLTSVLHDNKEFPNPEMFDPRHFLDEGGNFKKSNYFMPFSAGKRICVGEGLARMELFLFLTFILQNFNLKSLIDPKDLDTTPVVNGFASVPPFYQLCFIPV

Take `O=Cc1ccc(OC2C=CC(c3ccccc3)OC2CO)cc1` (configuration not stated): the Potency entry in assay [1], in assay [3] and in assay [4] was “inactive” throughout. In addition, the activity change, negative = inhibition in assay [2] was -9.85% [at 11.4 µM].

Turning to `COc1cccc(C2NC(C(=O)O)CCC2C)c1` (configuration not stated), the Potency entry in assay [1], in assay [3] and in assay [4] was “inactive” each time. Moreover, the activity change, negative = inhibition in assay [2] was -16.8% [at 11.4 µM].

Regarding `O=C1C=C[C@@H](O)[C@@H]2[C@H]3C(=O)N(c4ccc(F)cc4F)C(=O)[C@@H]3CC[C@@H]12`, the Potency result in assay [1], in assay [3] and in assay [4] was “inactive” throughout. The activity change, negative = inhibition in assay [2] is -59.6% [at 11.4 µM].

Turning to `CC(=O)OCC1OC(C#CC(C)(C)C)C=CC1OC(C)=O` (configuration not stated), the Potency entry in assay [1], in assay [3] and in assay [4] was “inactive” in each case. In addition, in assay [2], the activity change, negative = inhibition is -15.4% [at 11.4 µM] and -10.3% [at 11.4 µM].

Consider `CCOC(=O)[C@]1(C(NC(=O)OC)c2cccc(C)c2)CCCC1=O` (some centres not stated), for which the Potency result in assay [1], in assay [3] and in assay [4] was “inactive” in each case. The activity change, negative = inhibition in assay [2] is -23.1% [at 11.4 µM].

In the case of `CCC(=O)[C@@]1(O)C(=O)N2C(=C3C(=O)OCCC31)N(Cc1ccccc1)C(C)=C(C(=O)OC)C2c1ccccc1` (some centres not stated), the Potency result in assay [1], in assay [3] and in assay [4] was “inactive” each time. In assay [2], the activity change, negative = inhibition was -16% [at 11.4 µM].

`CC1CCC(C(=O)O)NC1c1ccc(C#CCN(C)C)cc1` (configuration not stated): the Potency result in assay [1], in assay [3] and in assay [4] was “inactive” each time. Also, the activity change, negative = inhibition in assay [2] was -30.5% [at 11.4 µM].

On to `CC1(C)OC(C(O)(c2cc(C(F)(F)F)cc(C(F)(F)F)c2)c2cc(C(F)(F)F)cc(C(F)(F)F)c2)C(C(O)(c2cc(C(F)(F)F)cc(C(F)(F)F)c2)c2cc(C(F)(F)F)cc(C(F)(F)F)c2)O1` (configuration not stated), for which the Potency result in assay [1], in assay [3] and in assay [4] was “inactive” each time. Besides, the activity change, negative = inhibition in assay [2] is -21% [at 11.4 µM].

Consider `CC(=O)OCC1OC(C#Cc2ccccc2)C=CC1O` (configuration not stated), for which the Potency result in assay [1], in assay [3] and in assay [4] was “inactive” throughout. Further, in assay [2], the activity change, negative = inhibition is -14.6% [at 11.4 µM].

As for `COc1cc(O)c(C(=O)/C=C/c2ccccc2)c(O)c1`, the Potency in assay [1] was 2000 nM (active); in assay [4], 1580 nM (active). The activity change, negative = inhibition in assay [2] was -28.7% [at 11.4 µM]. Further, in assay [3], the Potency entry is “inactive”.

As to `COC(=O)C/C=C/C(C)C(OC)c1ccccc1Br` (configuration not stated), the Potency entry in assay [1], in assay [3] and in assay [4] was “inactive” in each case. Further, the activity change, negative = inhibition in assay [2] was -5.95% [at 11.4 µM].

As to `COC(=O)NC(c1cccc(C)c1)[C@@]1(C(=O)OC)CCCC1=O` (some centres not stated), the Potency result in assay [1], in assay [3] and in assay [4] was “inactive” each time. In addition, in assay [2], the activity change, negative = inhibition is -25.8% [at 11.4 µM].

With `CCCc1cc2c(c(=O)o1)C(O)C1OC1C2=O` (configuration not stated), the Potency result in assay [1], in assay [3] and in assay [4] was “inactive” throughout. Also, the activity change, negative = inhibition in assay [2] is -24% [at 11.4 µM].

With `COC1C(O)COC1/C=C/c1ccccc1` (configuration not stated), the Potency entry in assay [1], in assay [3] and in assay [4] was “inactive” each time. For the same molecule, the activity change, negative = inhibition in assay [2] was -19.7% [at 11.4 µM].

Take `COC(=O)NC(c1cccc(C)c1)[C@]1(C(C)=O)CCCC1=O` (some centres not stated): the Potency result in assay [1], in assay [3] and in assay [4] was “inactive” each time. In addition, the activity change, negative = inhibition in assay [2] was -27.8% [at 11.4 µM].

Regarding `COC(=O)NC(CC(C)=O)c1cccc(C)c1` (configuration not stated), the Potency entry in assay [1], in assay [3] and in assay [4] was “inactive” in each case. Besides, the activity change, negative = inhibition in assay [2] was -19.5% [at 11.4 µM].

Turning to `COC(=O)NC(/C=C/c1ccco1)[C@@]1(C(=O)OC)CCCC1=O` (some centres not stated), the Potency result in assay [1], in assay [3] and in assay [4] was “inactive” each time. Also, the activity change, negative = inhibition in assay [2] is 2.43% [at 11.4 µM].

As for `COc1ccc(OC)c(C2OCCC=CC2C)c1` (configuration not stated), the Potency entry in assay [1], in assay [3] and in assay [4] was “inactive” each time. Further, the activity change, negative = inhibition in assay [2] is -16.9% [at 11.4 µM].

In the case of `O=C(/C=C/c1ccccc1)N1CCCC1CO` (configuration not stated), the Potency entry in assay [1], in assay [3] and in assay [4] was “inactive” each time. Besides, the activity change, negative = inhibition in assay [2] was -20.7% [at 11.4 µM].

Turning to `CC12C=C(/C=C/c3ccc(F)cc3)C(C)(C1)C(c1ccc(F)cc1)CC2=O` (configuration not stated), the Potency entry in assay [1] and in assay [3] was “inactive” in each case. For the same molecule, the activity change, negative = inhibition in assay [2] was -18.4% [at 11.4 µM]. For the same molecule, the Potency in assay [4] was 2510 nM (active).

`CC(=O)OCC1OC(c2ccc(C(C)=O)cc2)C=CC1OC(C)=O` (configuration not stated): the Potency entry in assay [1], in assay [3] and in assay [4] was “inactive” in each case. Besides, the activity change, negative = inhibition in assay [2] was -20.5% [at 11.4 µM].

As for `COC(=O)NC(c1cccc(F)c1)C(C(C)=O)C(=O)OC` (configuration not stated), the Potency entry in assay [1], in assay [3] and in assay [4] was “inactive” each time. For the same molecule, the activity change, negative = inhibition in assay [2] is -17.1% [at 11.4 µM].

Turning to `CCC(=O)CC(NC(=O)OC)c1ccc(F)cc1` (configuration not stated), the Potency result in assay [1], in assay [3] and in assay [4] was “inactive” throughout. In addition, the activity change, negative = inhibition in assay [2] was -17.9% [at 11.4 µM].

As for `COC(=O)NC(c1ccccc1)[C@]1(C(C)=O)CCCC1=O` (some centres not stated), the Potency entry in assay [1], in assay [3] and in assay [4] was “inactive” in each case. Moreover, the activity change, negative = inhibition in assay [2] is -20.1% [at 11.4 µM].

On to `COC(=O)NC(CC(C)=O)c1ccccc1` (configuration not stated), for which the Potency entry in assay [1], in assay [3] and in assay [4] was “inactive” each time. The activity change, negative = inhibition in assay [2] is -12.9% [at 11.4 µM].

Turning to `COc1cc(C2c3[nH]c4ccccc4c3CC3C(=O)N4C(Cc5c([nH]c6ccccc56)C4c4cc(OC)c(OC)c(OC)c4)C(=O)N32)cc(OC)c1OC` (configuration not stated), the Potency entry in assay [1], in assay [3] and in assay [4] was “inactive” each time. For the same molecule, in assay [2], the activity change, negative = inhibition was -16.6% [at 11.4 µM].

As to `CCN1C(C)=C(C(=O)OC)C(c2ccccc2)N2C(=O)[C@](O)(C(=O)OC)CC(C(C)=O)=C12` (some centres not stated), the Potency entry in assay [1], in assay [3] and in assay [4] was “inactive” throughout. In assay [2], the activity change, negative = inhibition is -13.9% [at 11.4 µM].

As for `CC12C=C(/C=C/C=C/c3ccco3)C(C)(C1)C(/C=C/c1ccco1)CC2=O` (configuration not stated), the Potency result in assay [1], in assay [3] and in assay [4] was “inactive” in each case. Also, in assay [2], the activity change, negative = inhibition was 5.62% [at 11.4 µM].

The record behind these values is PubChem BioAssay (NCATS).
